In experiment [1] the target is Tyrosine-protein kinase SYK (Homo sapiens) (UniProt P43405). The note with it: at 10 µM.
Experiment [2] has as its target T1, Mitogen-activated protein kinase kinase kinase 7 (Homo sapiens) (UniProt O43318).
T1 sequence (whole entry): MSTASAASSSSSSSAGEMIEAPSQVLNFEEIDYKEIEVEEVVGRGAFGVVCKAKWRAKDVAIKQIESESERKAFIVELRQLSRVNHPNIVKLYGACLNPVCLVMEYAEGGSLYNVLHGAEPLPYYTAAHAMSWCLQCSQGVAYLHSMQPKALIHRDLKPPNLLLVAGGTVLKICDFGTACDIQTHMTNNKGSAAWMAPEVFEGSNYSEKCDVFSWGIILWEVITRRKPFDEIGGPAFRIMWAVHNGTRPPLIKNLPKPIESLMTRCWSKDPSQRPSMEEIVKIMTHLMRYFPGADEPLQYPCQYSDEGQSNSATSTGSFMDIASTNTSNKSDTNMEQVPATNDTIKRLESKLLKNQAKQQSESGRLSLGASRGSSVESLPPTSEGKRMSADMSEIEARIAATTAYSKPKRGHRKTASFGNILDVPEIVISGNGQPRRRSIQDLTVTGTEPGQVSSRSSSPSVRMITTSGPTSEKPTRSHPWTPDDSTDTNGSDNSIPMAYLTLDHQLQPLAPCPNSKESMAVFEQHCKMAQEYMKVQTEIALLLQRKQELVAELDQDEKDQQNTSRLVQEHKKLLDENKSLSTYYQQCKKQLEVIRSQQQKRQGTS
The note with it: at 1 µM.

For experiment [3], the target named is T1, Mitogen-activated protein kinase kinase kinase 7 (Homo sapiens). The note with it: at 10 µM.
Experiment [4] has as its target T2, Serine/threonine-protein kinase TAO1 (Homo sapiens) (UniProt Q7L7X3).
T2 sequence (whole entry): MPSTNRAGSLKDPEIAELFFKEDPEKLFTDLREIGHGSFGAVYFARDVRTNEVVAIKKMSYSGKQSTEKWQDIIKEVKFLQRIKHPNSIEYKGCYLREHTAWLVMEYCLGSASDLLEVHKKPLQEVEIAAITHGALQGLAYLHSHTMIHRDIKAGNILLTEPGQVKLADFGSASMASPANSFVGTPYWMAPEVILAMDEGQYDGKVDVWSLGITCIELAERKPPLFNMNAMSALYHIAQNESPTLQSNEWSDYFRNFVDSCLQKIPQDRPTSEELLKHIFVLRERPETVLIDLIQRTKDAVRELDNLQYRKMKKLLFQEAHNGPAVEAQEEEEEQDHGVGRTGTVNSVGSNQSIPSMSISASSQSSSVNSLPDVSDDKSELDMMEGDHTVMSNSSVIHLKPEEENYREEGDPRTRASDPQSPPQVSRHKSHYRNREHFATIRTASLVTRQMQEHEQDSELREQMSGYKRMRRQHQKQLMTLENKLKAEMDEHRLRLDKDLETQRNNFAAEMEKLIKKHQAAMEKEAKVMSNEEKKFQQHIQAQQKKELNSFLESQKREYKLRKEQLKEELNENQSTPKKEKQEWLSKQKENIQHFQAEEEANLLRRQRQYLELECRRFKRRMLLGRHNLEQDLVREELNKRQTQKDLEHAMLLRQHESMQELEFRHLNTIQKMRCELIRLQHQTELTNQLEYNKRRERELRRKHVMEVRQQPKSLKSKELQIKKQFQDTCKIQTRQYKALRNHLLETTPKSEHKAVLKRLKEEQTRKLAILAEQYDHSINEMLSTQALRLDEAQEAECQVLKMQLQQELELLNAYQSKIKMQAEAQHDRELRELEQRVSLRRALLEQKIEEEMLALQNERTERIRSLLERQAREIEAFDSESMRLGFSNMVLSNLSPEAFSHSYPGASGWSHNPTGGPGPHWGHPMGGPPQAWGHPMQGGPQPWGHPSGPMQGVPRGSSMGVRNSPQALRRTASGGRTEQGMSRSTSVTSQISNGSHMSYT
The note with it: at 10 µM.

The target of experiment [5] is T3, Serine/threonine-protein kinase TAO2 (Homo sapiens) (UniProt Q9UL54).
T3 sequence (whole entry): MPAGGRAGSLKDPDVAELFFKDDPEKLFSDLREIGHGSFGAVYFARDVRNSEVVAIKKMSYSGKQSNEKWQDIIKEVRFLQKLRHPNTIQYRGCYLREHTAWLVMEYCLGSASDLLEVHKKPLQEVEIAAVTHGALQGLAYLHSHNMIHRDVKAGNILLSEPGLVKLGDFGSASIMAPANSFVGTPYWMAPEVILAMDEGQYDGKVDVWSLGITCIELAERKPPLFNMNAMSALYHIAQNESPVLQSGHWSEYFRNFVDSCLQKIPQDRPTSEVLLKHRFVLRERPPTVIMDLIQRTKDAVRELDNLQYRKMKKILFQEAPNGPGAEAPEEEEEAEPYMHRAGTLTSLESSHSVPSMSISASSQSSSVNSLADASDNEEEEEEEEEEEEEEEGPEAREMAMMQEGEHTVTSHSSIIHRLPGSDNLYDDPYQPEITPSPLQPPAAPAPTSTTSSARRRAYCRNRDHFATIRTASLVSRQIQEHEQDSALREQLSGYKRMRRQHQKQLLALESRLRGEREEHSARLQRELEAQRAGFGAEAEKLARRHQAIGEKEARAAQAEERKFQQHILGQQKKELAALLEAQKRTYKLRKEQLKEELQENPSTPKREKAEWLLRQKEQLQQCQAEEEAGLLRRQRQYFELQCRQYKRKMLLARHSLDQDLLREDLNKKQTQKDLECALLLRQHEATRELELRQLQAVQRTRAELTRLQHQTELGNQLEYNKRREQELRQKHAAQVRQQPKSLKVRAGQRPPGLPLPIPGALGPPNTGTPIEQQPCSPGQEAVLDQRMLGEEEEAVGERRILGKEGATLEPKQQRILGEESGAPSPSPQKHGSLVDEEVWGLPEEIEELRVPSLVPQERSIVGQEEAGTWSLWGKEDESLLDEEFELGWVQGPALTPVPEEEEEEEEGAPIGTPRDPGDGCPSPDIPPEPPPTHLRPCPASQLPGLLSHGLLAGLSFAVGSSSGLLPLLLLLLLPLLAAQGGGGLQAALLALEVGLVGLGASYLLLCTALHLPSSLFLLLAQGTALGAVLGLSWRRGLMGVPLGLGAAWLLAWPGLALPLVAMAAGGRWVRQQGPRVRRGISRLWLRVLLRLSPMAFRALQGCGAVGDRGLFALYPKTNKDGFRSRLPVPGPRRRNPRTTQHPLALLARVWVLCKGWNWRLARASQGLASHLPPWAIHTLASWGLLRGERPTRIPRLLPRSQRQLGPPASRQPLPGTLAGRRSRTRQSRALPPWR
The note with it: at 1 µM.

The target of experiment [6] is T3, Serine/threonine-protein kinase TAO2 (Homo sapiens). The note with it: at 10 µM.
The target in experiment [7] is T4, Serine/threonine-protein kinase TAO3 (Homo sapiens) (UniProt Q9H2K8).
T4 sequence (whole entry): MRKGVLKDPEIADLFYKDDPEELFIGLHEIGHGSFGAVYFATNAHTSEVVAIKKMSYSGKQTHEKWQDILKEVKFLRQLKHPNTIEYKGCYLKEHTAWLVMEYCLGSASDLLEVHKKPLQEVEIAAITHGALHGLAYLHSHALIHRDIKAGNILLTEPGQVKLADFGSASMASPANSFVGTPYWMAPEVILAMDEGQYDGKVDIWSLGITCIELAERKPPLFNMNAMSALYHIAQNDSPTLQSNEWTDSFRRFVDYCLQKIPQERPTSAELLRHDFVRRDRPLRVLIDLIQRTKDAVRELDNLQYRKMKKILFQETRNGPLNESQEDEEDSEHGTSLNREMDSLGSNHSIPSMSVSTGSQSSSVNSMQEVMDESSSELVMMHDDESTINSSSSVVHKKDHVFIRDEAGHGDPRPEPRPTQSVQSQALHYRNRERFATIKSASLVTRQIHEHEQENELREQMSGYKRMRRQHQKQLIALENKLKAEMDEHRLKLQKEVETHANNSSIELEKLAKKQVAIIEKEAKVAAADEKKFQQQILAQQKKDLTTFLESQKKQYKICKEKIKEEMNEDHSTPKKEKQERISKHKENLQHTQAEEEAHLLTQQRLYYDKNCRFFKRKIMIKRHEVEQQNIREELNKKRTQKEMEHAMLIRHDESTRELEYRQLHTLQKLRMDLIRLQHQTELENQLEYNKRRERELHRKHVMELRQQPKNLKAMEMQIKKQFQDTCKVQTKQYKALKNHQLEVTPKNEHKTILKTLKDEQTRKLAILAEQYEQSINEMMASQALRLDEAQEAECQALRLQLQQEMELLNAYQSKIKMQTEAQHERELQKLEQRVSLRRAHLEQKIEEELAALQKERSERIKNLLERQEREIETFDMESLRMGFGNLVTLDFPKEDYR
The note with it: at 1 µM.

In experiment [8] the target is T4, Serine/threonine-protein kinase TAO3 (Homo sapiens). The note with it: at 10 µM.
For experiment [9], the target named is T5, Serine/threonine-protein kinase TBK1 (Homo sapiens) (UniProt Q9UHD2).
T5 sequence (whole entry): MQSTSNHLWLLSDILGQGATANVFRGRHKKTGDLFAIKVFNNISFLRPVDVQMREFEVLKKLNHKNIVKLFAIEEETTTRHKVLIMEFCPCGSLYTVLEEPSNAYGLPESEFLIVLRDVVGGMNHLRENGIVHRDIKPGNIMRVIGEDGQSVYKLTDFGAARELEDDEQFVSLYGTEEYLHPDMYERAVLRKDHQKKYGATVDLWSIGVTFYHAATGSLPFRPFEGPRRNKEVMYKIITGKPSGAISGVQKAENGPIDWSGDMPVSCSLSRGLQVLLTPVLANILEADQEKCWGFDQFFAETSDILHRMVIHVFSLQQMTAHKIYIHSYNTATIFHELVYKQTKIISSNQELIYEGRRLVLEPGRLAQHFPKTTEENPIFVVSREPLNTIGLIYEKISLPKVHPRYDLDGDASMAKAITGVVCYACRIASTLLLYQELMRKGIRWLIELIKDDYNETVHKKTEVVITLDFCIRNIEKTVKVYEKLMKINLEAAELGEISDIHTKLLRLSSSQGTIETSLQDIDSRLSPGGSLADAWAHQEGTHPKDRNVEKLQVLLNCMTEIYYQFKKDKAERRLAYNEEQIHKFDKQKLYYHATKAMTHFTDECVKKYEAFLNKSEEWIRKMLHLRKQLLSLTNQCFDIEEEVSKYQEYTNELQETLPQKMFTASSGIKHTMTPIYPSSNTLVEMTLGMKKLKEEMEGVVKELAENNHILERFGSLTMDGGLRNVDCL
The note with it: at 1 µM.

`Cn1cnc2cc3c(Nc4cccc(Br)c4)ncnc3cc21`: the residual activity in experiment [1] came to 86%; in experiment [2], 98%; in experiment [3], 106%; in [4], 73%; in [5], 98%; in experiment [6], 98%. The residual activity in experiment [7] is 94%; in experiment [8], 93%; in experiment [9] it was 83%.

The record behind these values is ChEMBL document CHEMBL2218924, “A broad activity screen in support of a chemogenomic map for kinase signalling research and drug discovery” (Biochem J, 2013).
